From PubChem BioAssay AID720565 (National Center for Advancing Translational Sciences (NCATS), 2013)
Results filed as inconclusive are left out. Active and inactive are the calls of the source. The call rests on the fitted dose curve; in most records, active means well fitted activation curve with a large enough effect; inconclusive means small, poorly fitted or top-dose-only effect; inactive means no such curve, though single readings can be large or run the other way.

Experiment: qHTS for small molecules that induce genotoxicity in ELG1 expressing cells: Confirmatory Assay for Cherry-picked Compounds; further: nearly all actives have a fitted effect of over 35% in size
Settings: ELG1-luciferase reporter cells, luminescence, 16 h; series mostly up to 46.1 µM
How it was run: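 Activation readout: ONE-Glo luciferase signal from ELG1 reporter cells, 2,000 per well, after 16 hr compound incubation at 37 C. Increased ELG1-driven luminescence reflects genetic stress.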
Potency means the concentration at half of the fitted maximal effect.

| SMILES | Potency |
| --- | --- |
| Nc1ccccc1NC(=O)c1ccc(CNC(=O)OCc2cccnc2)cc1 | 2.81 µM (active) |
| Oc1cc(-c2ccc(N3CCCCC3)nc2)cc2cccnc12 | 25 µM (active) |
| Cc1ccccc1NC(=O)CSc1nc2ccccc2o1 | inactive |
| Cc1ccc2c(c1)C/C(=C/c1ccc(N(C)C)cc1)C2=O | 7.05 µM (active) |
| NC(=O)C1CCN(c2cc(-c3ccc4c(c3)OCCCO4)ncn2)CC1 | 9.96 µM (active) |
| CC(=O)Nc1ccc(SCC(=O)c2cc(C)n(Cc3cccs3)c2C)cc1 | 1.12 µM (active) |
| CCOc1ccc2oc(C(=O)Nc3nccs3)c(C)c2c1 | 2.23 µM (active) |
| O=S(=O)(c1c(F)cccc1F)N1CCN(S(=O)(=O)c2c(F)cccc2F)CC1 | 15.8 µM (active) |
| COc1ccccc1NC(=O)CSc1nnc(-c2ccccc2)o1 | 2.5 µM (active) |
| COc1cc(OC)cc(-c2cc3cc4c(cc3cn2)OCO4)c1 | 5.6 µM (active) |
| CN(C)c1cccc(-c2ccnc(N3CCC(C(N)=O)CC3)n2)c1 | 0.5 µM (active) |
| CC(=NNC(=O)c1cccs1)c1ccc2c(c1)OCCO2 | 14.1 µM (active) |
| Cn1cccc1C(=O)OCC(=O)Nc1sccc1C#N | 15.8 µM (active) |
| CC1CCc2nc(-c3cc4ccc(O)cc4oc3=O)sc2C1 (stereo not drawn) | 1.26 µM (active) |
| CC(=O)N(C)c1ccc(/C=C2\C=Cc3ccccc32)cc1 | 0.561 µM (active) |
| O=C(N[C@H]1/C=C\[C@@H](O)CCCC1)OCc1ccccc1 | 9.96 µM (active) |
| CCC1CCCCN1CCCNC(=O)c1ccc2nc(N3CCC(C)CC3)sc2c1 (stereo not drawn) | 0.0706 µM (active) |
| Fc1ccc2cc(CCO[C@H]3CCCCO3)ncc2c1 | 3.97 µM (active) |
| COc1ccc(-c2nc(-c3cccnc3)no2)cc1 | 3.97 µM (active) |

| SMILES | Potency |
| --- | --- |
| Cc1ccc2nc3sc(C(=O)NCc4ccco4)cc3cc2c1 | 7.05 µM (active) |
| CC(C)C(=O)SCCCCCCC(=O)Nc1nc(-c2ccccc2)cs1 | 12.5 µM (active) |
| CCN(CC)S(=O)(=O)c1ccc(N2CCOCC2)c(NC(=O)c2[nH]c(C)c(C(C)=O)c2C)c1 | 12.5 µM (active) |
| O=S(=O)(c1ccc2ccccc2c1)N1CCN(S(=O)(=O)c2c(F)cccc2F)CC1 | 14.1 µM (active) |
| Cc1cc(C(=O)COC(=O)c2cccnc2Cl)c(C)n1C | 0.706 µM (active) |
| CC(=O)c1cc2c(cc1NC(=O)CSc1nc3ccccc3o1)OCO2 | inactive |
| C(=C\c1ccc2ccccc2n1)/c1cccnc1 | 0.25 µM (active) |
| Cc1ccccc1-c1nnc(SCC(=O)Nc2cccnc2Cl)o1 | 3.15 µM (active) |
| CCOC(=O)c1c(C)[nH]c(C(=O)NNC(=O)c2ccccc2F)c1C | 12.5 µM (active) |
| CCCC(=O)Oc1ccc2[nH]c(C(=O)c3cc4ccccc4[nH]3)cc2c1 | 6.28 µM (active) |
| Cn1cccc1C(=O)Nc1ccc(N2CCOCC2)cc1 | 7.05 µM (active) |
| O=c1nc2sc3ccccc3n2c(=O)n1-c1cccc(Cl)c1 | 5 µM (active) |
| COc1ccc(C2CC(c3c(O)cc(C)oc3=O)=NCCS2)c(OC)c1 (stereo not drawn) | 11.2 µM (active) |
| CCCCCCC[C@@H](C/C=C/CCC(=O)N(C)C/C(=C/Cl)C/C(=C\C(=O)N1CC(OC)=CC1=O)OC)OC | 1.99 µM (active) |
| CC1CCCCC1NC(=O)CN1C(=O)NC(C)(c2ccc(OC(F)F)cc2)C1=O (stereo not drawn) | inactive |
| Cc1c(OCc2ccc([N+](=O)[O-])cc2)ccc2c3c(c(=O)oc12)CCC3 | 2.81 µM (active) |
| O=C(CSc1nnc(-c2cccc(Cl)c2)o1)Nc1ccc2c(c1)OCCO2 | 15.8 µM (active) |
| CC(C)CN(C)c1ccc(/C=C2\C=Cc3ccccc32)cc1 | 14.1 µM (active) |
| CCOC(=O)N1CCN(C(=O)CSCC(=O)Nc2nc(-c3ccccc3)cs2)CC1 | inactive |
